Results from PubChem BioAssay (NCI).
This is part of a sample that, as a whole, favours compounds with a hit. Of some 79,000 tested, about 15% had one in any assay. Calls of active or inactive are those of the source. Cut-off read from the data, not from the text of the source: active = growth inhibition above about 70%; inactive = the rest. Where a SMILES comes first, the peptide text is derived from it. [ ]: non-standard residue; d: D form. ξ: configuration not given here. ξP = O=C(O)C1CCCN1

What was measured:
[1] = NCI Yeast Anticancer Drug Screen. Data for the rad50 strain (AID 155);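 note: 0% = growth of vehicle-only cultures of the same strain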; details: S. cerevisiae rad50 strain growth inhibition; at 50.0 µM; stronger effect = higher value
Summary of the method: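 Growth of the mutant yeast was measured after compound exposure and referenced to vehicle-treated cultures.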

[2] = NCI Yeast Anticancer Drug Screen. Data for the mec2-1 strain (AID 157); details: S. cerevisiae mec2-1 strain, at 50.0 µM, stronger effect = higher value
Summary of the method: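 Strain: mec2-1 (DNA repair/cell cycle alteration). Compound exposure, then growth measured; inhibition expressed relative to vehicle.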

[3] = NCI Yeast Anticancer Drug Screen. Data for the sgs1 mgt1 strain (AID 161);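 note: 0% = growth of cultures given vehicle only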; details: S. cerevisiae sgs1 mgt1 strain, at 50.0 µM, stronger effect = higher value
Summary of the method: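 Mutant yeast exposed to compound; growth scored against vehicle-only wells.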

[4] = NCI Yeast Anticancer Drug Screen. Data for the cln2 rad14 strain (AID 165);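 note: 0% = growth equal to vehicle treated cultures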; details: S. cerevisiae cln2 rad14 strain, at 50.0 µM, stronger effect = higher value
Summary of the method: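 Compounds are applied to the cln2 rad14 yeast strain, and growth is then compared with that of vehicle-treated cultures to give inhibition.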

[5] = NCI Yeast Anticancer Drug Screen. Data for the bub3 strain (AID 167); details: S. cerevisiae bub3 mutant strain, at 50.0 µM, stronger effect = higher value
Summary of the method: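 Whole-cell yeast assay. The mutant strain was incubated with compounds, and growth inhibition was determined by comparison with vehicle-treated cells.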

[6] = NCI Yeast Anticancer Drug Screen. Data for the mlh1 rad18 strain (AID 175); details: S. cerevisiae mlh1 rad18 strain growth inhibition; at 50.0 µM; stronger effect = higher value
Summary of the method: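 Read-out is yeast growth inhibition, calculated against vehicle-only controls. The compound was applied to a strain engineered with DNA damage repair alterations.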

Measured: growth inhibition

C=C[C@@H]1C(CO)=CCC2[C@H]1CCC1C(C)(C)C(=O)CC[C@]21C (stereo partly specified)
inactive: [1] -7.95% | [2] -13.4% | [3] -5.7% | [4] 2.7% | [5] 0.05% | [6] -47.1%

OCC[N+]12CCCN1CCC2
inactive: [1] -15.4% | [2] -27% | [3] -21.4% | [4] -12.9% | [5] -15.3% | [6] -30.4%

Cc1cc(C)cc(O)c1
inactive: [1] -9.4% | [2] -12.8% | [3] -42% | [4] -13.2% | [5] -14.8% | [6] -1.7%

CC1CCCC2C(=O)OC(=O)C12 (stereo unspecified)
inactive: [1] -5.3% | [2] -9.6% | [3] -13.1% | [4] -60.6% | [5] -21.1% | [6] -11.4%

CCCCCCCCCCCCCCCCCC(=O)OC(C(O)C=O)C(O)C(O)CO (stereo unspecified)
inactive: [1] 12.6% | [2] 16.3% | [3] 22.2% | [4] 23.9% | [5] -5.55% | [6] 45.8%

COc1ccccc1NC(=O)CC(=O)n1nc(C)c(N=Nc2ccccc2F)c1C
inactive: [1] -41.6% | [2] 1.45% | [3] -28.2% | [4] 6.8% | [5] -31.9% | [6] -30.3%

CCCCNS(=O)(=O)c1n[nH]c(=O)[nH]c1=O
inactive: [1] -27.1% | [2] -10.1% | [3] -37.9% | [4] -12.4% | [5] -38% | [6] -19.2%

CCCCCC1c2cc(O)ccc2OC1N1CCOCC1 (stereo unspecified)
active: [6] 88.7%
inactive: [1] 49.2% | [2] 44.5% | [3] 47.5% | [4] 48.6% | [5] 46.7%

COc1ccc(C(=O)c2ccccc2)c(O)c1OC
inactive: [1] -12.9% | [2] -5.95% | [3] -2.35% | [4] -0.75% | [5] 45.8% | [6] 10.3%

c1ccc(-c2ccc(-c3ccccc3)cc2)cc1
inactive: [1] -14.5% | [2] -9.4% | [3] -15.1% | [4] -15.2% | [5] 18.6% | [6] -30.9%

Cc1cccc(N2CCC(O)C2)c1 (stereo unspecified)
inactive: [1] -5.3% | [2] 7.25% | [3] -0.1% | [4] 9.35% | [5] -6.9% | [6] -21.1%

CC1=C(CCC(C)CO)OC2CC3C4CCC5CC(O)CCC5(C)C4CCC3(C)C12 (stereo unspecified)
inactive: [1] -4.5% | [2] -22.6% | [3] -24.7% | [4] -1.9% | [5] -21.1% | [6] -16.4%

Clc1ccc(-c2cc(-c3ccc(Cl)cc3)n(-c3ccccc3)n2)cc1
inactive: [1] -17.5% | [2] -33.9% | [3] -24.2% | [4] 4% | [5] 6.55% | [6] -9.2%

Cn1cc([N+](=O)[O-])cc1C(=O)Nc1cc(C(=O)Nc2ccc(S(=O)(=O)O)c3cc(S(=O)(=O)O)ccc23)n(C)c1
inactive: [1] 2.4% | [2] 21.4% | [3] 14.3% | [4] 17.4% | [5] 20.4% | [6] 11.7%

CC(=O)OCCOCNC(=S)N/N=C/c1ccc(Br)s1
inactive: [1] 15.3% | [2] -8.3% | [3] 20.1% | [4] 28.1% | [5] 9.2% | [6] -0.8%

CC(=O)NC1c2ccccc2-c2ccccc21
inactive: [1] -5.1% | [2] 34.2% | [3] -1.15% | [4] 42% | [5] 17.3% | [6] 3.8%

C=C1C[C@]23CC[C@@H]4C(CO)(CO)CC(=O)C[C@]4(C)[C@@H]2C(O)C[C@H]1C3 (stereo partly specified)
inactive: [1] 30.6% | [2] 17.9% | [3] 17.8% | [4] -5.05% | [5] 7.05% | [6] 30.9%

CC(C)(C)OC(=O)N1CCc2c([nH]oc2=O)C1
inactive: [1] -1.25% | [2] -8.55% | [3] -3.5% | [4] -17.6% | [5] 10.6% | [6] -3.8%

Cc1noc(-c2ccccc2)c1N=Nc1ccccc1
inactive: [1] 11.6% | [2] 12.1% | [3] 28.1% | [4] -34.2% | [5] 45.1% | [6] 28.5%

Cc1ccc(O)c(C(C)(C)C)c1
inactive: [1] 14.9% | [2] -8% | [3] 20.4% | [4] 21.3% | [5] -0.65% | [6] 8.5%

Cc1cccc(Cl)c1NC(=O)c1cccc(C(=O)Nc2c(C)cccc2Cl)c1
inactive: [1] 9.3% | [2] 4.45% | [3] 15.4% | [4] -30.3% | [5] -2.5% | [6] 27.6%

CN(C)CCNC(=O)c1cccc(N(C)C(=O)c2ccccc2)c1[N+](=O)[O-]
inactive: [1] 6.65% | [2] -9.45% | [3] 6.5% | [4] 17.6% | [5] 7.05% | [6] 3.15%

CCN(CC)C(=O)C1CCCCN1 (stereo unspecified)
inactive: [1] 1.65% | [2] 2.6% | [3] 3.1% | [4] -43.2% | [5] -11% | [6] 6.65%

CN(C)C=Nc1ccn(CCO)c(=O)n1
inactive: [1] 21.6% | [2] -16.9% | [3] 23.6% | [4] 19.1% | [5] 21.9% | [6] 33.2%

COc1cc2c(c([N+](=O)[O-])c1)NC(=O)CS2
inactive: [1] -81.2% | [2] -60.5% | [3] -17.2% | [4] -4.5% | [5] 0.95% | [6] -28.1%

c1ccc(C(=C2CCC2)c2c3ccccc3cc3ccccc23)cc1
inactive: [1] -10.1% | [2] 9.4% | [3] -7% | [4] 5.8% | [5] -17.9% | [6] -20.1%

C=C[C@]1(O)CCC[C@]2(C)C(=O)CCC12C (stereo partly specified)
inactive: [1] -2.8% | [2] -21.9% | [3] -19.2% | [4] 10.8% | [5] -22.2% | [6] -31.9%

Cn1c2ccccc2c2ccc3c(c21)C(=O)NC3=O
inactive: [1] 15.6% | [2] 10.7% | [3] -7.75% | [4] -7.7% | [5] -21.9% | [6] 13.3%

Cn1ccc2c3ccsc3ccc21
inactive: [1] 21.8% | [2] 6.35% | [3] 4.55% | [4] -5.5% | [5] 4.3% | [6] 1.05%

NCC(=O)N1CCCC1C(=O)NCC(=O)NCC(=O)O (stereo unspecified) (H-G[ξP]GG-OH)
inactive: [1] 11.6% | [2] 0.95% | [3] 4.8% | [4] -32% | [5] -16.9% | [6] 3.15%

N#CCCN(c1ccc(C=O)cc1)S(=O)(=O)c1ccccc1
inactive: [1] -0.1% | [2] -13% | [3] -1.75% | [4] 5.75% | [5] -13.4% | [6] -15.7%

c1scc2c1COCCOCCOCCOCCOCCOCCOC2
inactive: [1] -21.7% | [2] -14.8% | [3] 10.4% | [4] 5.05% | [5] 6.3% | [6] -6.9%

Cc1cc(Cc2ccc3c(c2)OCO3)ccc1OCC(=O)O
inactive: [1] 15.1% | [2] 18.3% | [3] 15.6% | [4] 13.4% | [5] 20.8% | [6] 23.8%

Cn1c(N)c(/C=C/C(=O)Oc2ccccc2)c(=O)n(C)c1=O
inactive: [1] 49.7% | [2] 18.4% | [3] 16.5% | [4] 16.8% | [5] -8.8% | [6] -43.1%

CCOC(=O)c1c(C)[nH]c(=S)c(C#N)c1-c1ccc(Cl)cc1
inactive: [1] 13% | [2] 12.1% | [3] 34.4% | [4] 4.55% | [5] 28.6% | [6] -1.55%

CN(C)C(=NN)N(C)C
inactive: [1] 0.5% | [2] -2.3% | [3] 1.55% | [4] -34% | [5] 3.6% | [6] -3.9%

CC1=C(C#N)C(=N)OC1(C)C1CC(=O)C=CC1=O (stereo unspecified)
inactive: [1] -11.5% | [2] 27.4% | [3] 7.9% | [4] 20.5% | [5] 4.55% | [6] 4.6%

Cc1cccc(C(C)(C)C)c1NC(=O)C(=O)C(C(=O)/C=C\c1ccccc1)C1OC(=O)c2ccccc21 (stereo unspecified)
inactive: [1] 7.4% | [2] -4.95% | [3] 12.3% | [4] 30.4% | [5] 13.8% | [6] 6.1%

CCCCCC(=O)OCC(COC(=O)CCCCC)OC(=O)CCCCC
inactive: [1] -2.65% | [2] 23.1% | [3] -5.05% | [4] 12.6% | [5] 10.9% | [6] 20.6%

CCC(N)CS(=O)(=O)O (stereo unspecified)
inactive: [1] -33.7% | [2] -19.6% | [3] -9.9% | [4] -61% | [5] -26.8% | [6] -45.1%

COc1ccc(C(=O)C(C)(CCC#N)CCC#N)cc1
inactive: [1] -10.3% | [2] -6.3% | [3] 3.25% | [4] -44.6% | [5] 14.3% | [6] 2.3%
